“And” between values parts separate entries of the source, which are not always exact repeats. Equal values may be shown once. About 83,000 compounds went through this panel and 20% of them were active in at least one assay; those are over-represented in the sample as a whole.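 A percent growth of 40 corresponds to 60% growth inhibition; 0 means no net growth; -100 means all cells died. Active threshold: below 10.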 The source made the active and inactive calls.
What was measured:
Test in all cases: NCI-60 one-dose screen, 48 h (100 = growth as untreated, 0 = no growth, -100 = all killed)
[1] = test system: RPMI-8226 leukemia; settings: 10 µM
[2] = test system: OVCAR-8 ovarian; settings: 10 µM unless noted
[3] = test system: OVCAR-5 ovarian; settings: 10 µM unless noted
[4] = test system: SK-OV-3 ovarian; settings: 10 µM
[5] = test system: IGROV1 ovarian; settings: 10 µM unless noted
[6] = test system: OVCAR-3 ovarian; settings: 10 µM unless noted
[7] = test system: HS 578T breast; settings: 10 µM unless noted
[8] = test system: BT-549 breast; settings: 10 µM unless noted
[9] = test system: MDA-MB-435 melanoma; settings: 10 µM unless noted
[10] = test system: SW-620 colon; settings: 10 µM unless noted
[11] = test system: HCT-116 colon; settings: 10 µM unless noted
[12] = test system: HCC-2998 colon; settings: 10 µM unless noted
[13] = test system: KM12 colon; settings: 10 µM unless noted
[14] = test system: MCF7 breast; settings: 10 µM unless noted
[15] = test system: OVCAR-4 ovarian; settings: 10 µM unless noted
[16] = test system: NCI/ADR-RES ovarian; settings: 10 µM unless noted
[17] = test system: T-47D breast; settings: 10 µM

Measured: growth

Cc1ccc(C(=O)Nc2ccccc2N)cc1
inactive: [1] 15% | [2] 59.5% | [3] 51.1% | [4] 92.9% | [5] 70.1% | [6] 90.8% | [7] 71.4% | [8] 61.5% | [9] 68.3% | [10] 60% | [11] 62.9% | [12] 77.1% | [13] 87.4%

CCCn1c2c(c3ccccc3c1=O)C(=O)c1ccccc1-2
inactive: [14] 51.4% [100 µM] and 17.4% [100 µM]

Cc1ccccc1-c1cc(-c2ccc(Br)s2)[nH]c(=O)c1C#N
inactive: [1] 102% | [2] 105% | [3] 104% | [15] 108% | [5] 96.5% | [6] 113% | [7] 96% | [16] 98.5% | [8] 105% | [9] 103% | [10] 108% | [14] 92.3% | [11] 93.3% | [12] 104% | [13] 105%

COC(=O)CCC(=O)c1ccccc1
inactive: [1] 98.6% | [2] 102% | [3] 98.4% | [15] 112% | [4] 119% | [6] 111% | [7] 123% | [17] 102% | [8] 107% | [9] 96.9% | [10] 106% | [14] 96.1% | [11] 108% | [13] 110%

CN1CCc2cccc3c2C1Cc1ccc(O)c(O)c1-3 (stereo unspecified)
inactive: [2] 89% | [3] 88.3% | [4] 102% | [5] 76.2% | [6] 28% | [7] 99.1% | [17] 89.3% | [8] 81.6% | [9] 98.6% | [10] 34.8% | [14] 81.6% | [11] 77% | [12] 86.5%

CC1(C)CCCC(C)(C2CCC3(C)C2C(O)CC2C4(C)CCC(O)C(C)(C)C4C(O)CC23C)O1 (stereo unspecified)
active: [14] -19.1% [100 µM] and -85.7% [100 µM]

C1CCC([PH+](C2CCCCC2)C2CCCCC2[PH+](C2CCCCC2)C2CCCCC2)CC1.[Au].[CH-]1CCCCC1CC1CCCC[N-]1 (stereo unspecified)
inactive: [15] 37.5% | [7] 18.3% | [16] 30.9%

Nc1cc2c3c(cccc3c1)C(=O)N(c1ccc(OCCN3CCCCC3)cc1)C2=O
active: [14] -95.1% [100 µM] and -100% [100 µM]

— PubChem BioAssay (NCI)
